Source: PubChem BioAssay (several laboratories)
mHtt clearance: mutant huntingtin protein clearance; HeLa Exon1htt(103Q)mCFP, aggregate imaging; zero = plate's median compound well; 47,000 compounds, 0.42% hits; inhibition, % at 1.5 µM;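 active means inhibition of aggregate fluorescence above about 70%, also judged a hit by eye on the cell image, limit read from the data, passing the limit was not always enough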;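 further: cells exposed to compound for three days before fixation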
M1 antagonist: antagonists of rat M1 muscarinic receptor. CHO-M1 cells, Fluo-4 calcium, ACh EC80 antagonist mode; active compounds read low. P08482. 64,000 compounds, 3.4% hits. B-score at 10 µM. AID 628;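 active means calcium fluorescence response, raw or row-and-column corrected B-score, differing from the plate sample mean either way at a set confidence level, mostly lower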
Target sequence (P08482 whole entry, looked up): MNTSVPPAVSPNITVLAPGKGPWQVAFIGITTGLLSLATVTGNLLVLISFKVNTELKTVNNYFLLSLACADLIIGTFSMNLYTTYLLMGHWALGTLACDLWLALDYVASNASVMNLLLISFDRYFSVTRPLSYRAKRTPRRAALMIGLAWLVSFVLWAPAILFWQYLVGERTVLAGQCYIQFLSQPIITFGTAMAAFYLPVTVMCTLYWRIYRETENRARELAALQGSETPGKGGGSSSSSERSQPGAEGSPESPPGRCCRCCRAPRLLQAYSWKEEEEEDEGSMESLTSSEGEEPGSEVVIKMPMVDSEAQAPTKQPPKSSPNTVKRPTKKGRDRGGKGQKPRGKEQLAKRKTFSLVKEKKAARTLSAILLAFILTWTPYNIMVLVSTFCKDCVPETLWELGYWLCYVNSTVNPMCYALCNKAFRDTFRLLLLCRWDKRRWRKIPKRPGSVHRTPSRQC
M1 ag: M1 muscarinic receptor agonism | CHO-M1 cells, Fluo-4 calcium fluorescence, agonist mode; active compounds read high | B-score at 10 µM | 64,000 compounds, 3% hits | AID 626;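 active means fluorescence rise, raw or as B-score row- and column-corrected plate score, outside the 99.7% band of its plate's samples, either direction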
D1 mod: allosteric modulators of human D1 dopamine receptor | B-score at 10 µM | AID 641 | HEK293 D1, CRE-luciferase, dopamine EC30 potentiation; actives deviate in either direction | P21728 | 58,000 compounds, 5.9% hits;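 active means luminescence count or its row- and column-corrected plate score outside the 99.7% band of the plate's sample wells, on either side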
D1 mod confirm: confirmation of human D1 dopamine receptor allosteric modulators; shares compounds with D1 mod; HEK293 D1 CRE-luciferase, dopamine EC30 potentiation; active compounds read high; luminescence at 10 µM; 2,200 compounds, 88% hits;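 active means luminescence in either of two replicates above the same-plate mean plus 3 SD of the low-dose dopamine control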
D1 ag no DA: D1 (human) signaling in absence of dopamine | shares compounds with D1 mod | HEK293 D1 CRE-luciferase, luminescence, no dopamine; active compounds read high | luminescence at 10 µM | 1,900 compounds, 0.8% hits; in the data active means luminescence above about 3900
Isoprot counter: counter-screen for D1 modulators: isoproterenol response in HEK293 cells; HEK293 D1 CRE-luciferase, isoproterenol EC30 counter-screen; active compounds read high; 2,200 compounds, 63% hits; shares compounds with D1 mod; luminescence at 10 µM;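 active means luminescence in either replicate above plate mean of wells with a partly effective reference agonist dose plus 3 SD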;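 further: isoproterenol raises cAMP through native beta-adrenoceptor Gs so signal bypasses D1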
The depositor's hits bear a star; nt = no result shown. Shown are actives, neighbours in structure and some others; about 9.1% of the full set was active somewhere.

SMILES	mHtt clearance	M1 antagonist	M1 ag	D1 mod	D1 mod confirm	D1 ag no DA	Isoprot counter
CC1CCCCN1CCNC(=O)c1cnn2ccccc12 (configuration not stated)	nt	-0.18	-0.0081	-0.88	nt	nt	nt
CCOC(=O)C1CCN(c2cc(=O)n(Cc3ccc(F)cc3)c(=O)[nH]2)CC1	nt	0.44	0.008	-0.11	nt	nt	nt
Nc1nc(C2CC2)c(Sc2sc(N)nc2C2CC2)s1	37	-0.46	-0.56	10*	11736*	1620	4288*
CS(=O)(=O)N(CC(=O)N1CCCC1)c1cccc(Cl)c1	nt	nt	nt	-0.23	nt	nt	nt
CCCOc1ccccc1NC(=O)c1ccc(N)cc1	nt	-1.1	-0.35	3*	7556*	1560	3068
O=C(NCC(c1cccnc1)N1CCN(c2ccccc2F)CC1)c1cccc(Cl)c1 (configuration not stated)	nt	-1	0.93	nt	nt	nt	nt
Cc1ccc2c(C)nc(NC3=NCN(C(C)C)CN3)nc2c1	-27	-0.14	-0.3	-1.6	nt	nt	nt
Cc1cccc(-c2c3c(=O)n(C)c(=O)n(C)c3cn2-c2ccccc2O)c1	nt	0.48	0.56	5.8*	9336*	1844	3884
CCOC(=O)C(CCSC)NC(=O)CN (configuration not stated)	nt	-0.15	-0.022	4.8*	6764	1616	2624
O=C(Nc1ccc(S(=O)(=O)N2CCOCC2)cc1)c1ccc(Cl)cc1	nt	-0.55	-0.43	-1.4	nt	nt	nt
Fc1ccc(/C=C2\CCCC3=C2Nc2ncnn2C3c2ccc(F)cc2)cc1 (configuration not stated)	6	nt	nt	nt	nt	nt	nt
COc1ccc(-c2csc(Cc3nnc4n3CCCCC4)n2)cc1OC	-53	0.039	-0.43	20*	24836*	1564	5160*
COc1ccc(-c2nnc(-c3cccnc3)o2)cc1OC	nt	0.035	1.3	4.1*	8388*	nt	3268*
O=c1oc2ccccc2n1CCCCCn1c(=O)oc2ccccc21	0	0.19	0.34	0.18	nt	nt	nt
CCC(c1nnnn1CCOC)N(Cc1ccc(C)cc1)Cc1cc2cc(OC)ccc2[nH]c1=O (configuration not stated)	-12	0.35	-1.2	5.8*	14016*	1612	5100*
CSc1ccccc1NC(=O)c1onc(C)c1Cl	nt	0.94	0.29	1.6*	7308*	1580	2948
Cc1cc(NC(=O)CN2CCc3ccccc3C2)nc2c1c(=O)oc1ccccc12	nt	0.3	-0.47	0.88	nt	nt	nt
COc1ccccc1-c1nnc(SCC(=O)N2CCC(C)CC2)o1	-16	nt	nt	3.1*	5288	nt	3168
c1ccc(-n2c(SCc3ccncc3)nnc2-c2ccco2)cc1	-47	0.66	0.27	10*	14488*	nt	3300*
CCOc1ncccc1C(=O)OCc1nnc(-c2ccccc2)o1	-9	1.4	-0.19	4.1*	13008*	1620	3060
CCCS(=O)(=O)N1CCCC(C(=O)NCC2CCCO2)C1 (configuration not stated)	14	0.0075	0.063	-0.018	nt	nt	nt
N#CC1=C(N)C(C#N)(C#N)C(c2ccc[nH]2)C2CCCC=C12 (configuration not stated)	-91	-0.065	1.8	2.8*	4776	1816	2336
COc1ccc(Nc2nc(N)nc(C(F)(F)F)n2)c(OC)c1	-2	0.17	0.96	4.2*	11048*	1732	2984*
CC(C)c1[nH]nc2c1C(Cc1ccccc1)C(C#N)=C(N)O2 (configuration not stated)	-5	-1.4	-0.68	-0.019	nt	nt	nt
CC(C)n1c(NCCc2ccccc2)nc2c1c(=O)n(C)c(=O)n2C	17	nt	nt	nt	nt	nt	nt
SMILES	mHtt clearance	M1 antagonist	M1 ag	D1 mod	D1 mod confirm	D1 ag no DA	Isoprot counter
Cc1ccc(CNC(=O)C(C)OC(=O)c2cccs2)cc1 (configuration not stated)	-44	nt	nt	nt	nt	nt	nt
CCNC(=O)/C(=C/c1ccc2c(c1)OCO2)NC(=O)c1ccc(Br)cc1	-25	nt	nt	nt	nt	nt	nt
O=C(CSCc1cccc(Cl)c1)N1CCN(Cc2ccc3c(c2)OCO3)CC1	-16	nt	nt	nt	nt	nt	nt
COc1ccc(N2C(=O)C3CCCN3C2c2ccccc2)cc1Cl (configuration not stated)	nt	0.42	0.82	2.8*	5744*	1680	2896
CC(CN(C)Cc1ccccc1)OC(=O)c1cccs1 (configuration not stated)	-5	-0.76	-0.013	-0.3	nt	nt	nt
CC(NC(=O)Cn1nc(C(=O)O)c2ccccc2c1=O)c1ccccc1 (configuration not stated)	-44	-0.0078	0.9	0.19	nt	nt	nt
COC(=O)c1ccc(COc2nc(C)cc(C)c2C#N)o1	-23	-0.31	0.0031	3.6*	11580*	1524	3036
CCCc1nc2oc3c(NCCOCCO)ncnc3c2c2c1COC(C)(C)C2	nt	nt	nt	14*	18640*	nt	3792*
O=C(CCNS(=O)(=O)c1cccs1)N1CCc2ccccc2C1	21	0.032	0.7	3.4*	4796	nt	2812*
CCc1nc(SCC(=O)c2cc(C)ccc2C)n[nH]1	-21	0.016	0.72	-0.0053	nt	nt	nt
Cc1ccc(C(C)C)c(OCC(=O)Nc2ccccc2N2CCN(C)CC2)c1	-29	-0.22	0.8	nt	nt	nt	nt
COc1ccc2c(c1)N(C)C(=O)CC(c1ccccc1)=N2	-15	-0.27	0.96	-0.39	nt	nt	nt
CCCc1cc(C(=O)OC)c(NC(=O)c2cc(C)on2)s1	-24	nt	nt	nt	nt	nt	nt
COc1cc(C2=NOC(C(=O)NCc3cccs3)C2)cc(OC)c1OC (configuration not stated)	14	nt	nt	nt	nt	nt	nt
COC1(c2cc(-c3ccccc3)nc(N)n2)CCCCC1	10	-0.66	0.091	0.37	nt	nt	nt
Cc1ccc(Cn2c(N3CCCCCC3)nc3c2c(=O)[nH]c(=O)n3C)cc1	-6	-0.14	-0.45	3.1*	9560*	1668	3704*
Nc1ncnc2c1ncn2CCOc1ccccc1	nt	-0.74	-0.54	4.9*	6344*	1408	2924
Cc1cc(N2CCOCC2)n2nc(-c3cccc(F)c3)cc2n1	nt	0.45	-0.015	2.6	nt	nt	nt
c1ccc(Cn2c(NCc3ccco3)nc3ccccc32)cc1	-32	-0.78	-0.38	12*	14512*	1716	3016
Cc1nc(N2CCCC2)c2nnn(Cc3ccccc3Cl)c2n1	nt	-0.96	-0.61	nt	nt	nt	nt
CCOC(=O)C1=C(N)Oc2c(c(=O)[nH]c3ccccc23)C1c1ccccc1 (configuration not stated)	-67	nt	nt	nt	nt	nt	nt
CCSc1nc2ccccc2n1Cc1nc(N)nc(N(C)C)n1	nt	0.41	-0.9	5.2*	10584*	nt	2828*
Cc1c(C)c2ccc(OC3CCCCC3=O)cc2oc1=O (configuration not stated)	nt	0.29	-0.16	2.5*	6564*	1492	2780
